Assay results taken from the supplement of paper PMC6953052.
± gives the standard deviation of the averaged measurements. In all, about 1,700 compounds were measured (“fraction of GFP-LC3-positive cells (≥5 vesicles/cell)”: median about 0.43, highest 2% from about 0.81 on). Only a selection was taken, and the highest values are over-represented in it overall.

Tested on: CbCln3 Δex7/8/Δex7/8 GFP-LC3 cerebellar neuronal cells
Test: fraction of GFP-LC3-positive cells (≥5 vesicles/cell); higher = more autophagosome accumulation
How it was run: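 Compound (~50 nL in DMSO) was pin-transferred in duplicate onto wild-type or mutant CbCln3 cerebellar cells stably expressing GFP-LC3, seeded at 2 × 10^3/well in 384-well plates, for 24 h at 33 °C. After fixation in 3.2% PFA, three fields per well were imaged at 10×. The value reported is the duplicate average of the fraction of cells meeting a vesicle-count threshold, with CellProfiler counting GFP-LC3 vesicles per cell and out-of-focus images excluded. Cells met the threshold at 5 or more vesicles.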

SMILES	fraction of GFP-LC3-positive cells
CCCCCCCCCCCCCCC[C@@H](O)[C@H](CO)NC(=O)CCCCCCC [C8 Dihydroceramide]	0.428
CCCCCCCCCCCCCCC[C@@H](O)[C@H](CO)NC(=O)CCCCCCC	0.494
CN(CCc1ccc(Cl)c(Cl)c1)CC(O)COc1ccc(NS(C)(=O)=O)cc1 (stereo not given)	0.503
CC(=N)NCc1cccc(CN)c1	0.371
Cc1c(N(C)CS(=O)(=O)[O-])c(=O)n(-c2ccccc2)n1C.[Na+] [Dipyrone]	0.447
O=c1c(O)c(-c2ccc(O)cc2)oc2cc(O)cc(O)c12 [Kaempferol]	0.294
O=C1C=CC(=O)c2c1ccc1c2ccc2ccccc21 [Chrysene-1,4-quinone]	0.883
O=C1CCc2c(ccc3ccccc23)O1 [Splitomycin]	0.354
N=C(N)NS(=O)(=O)c1ccc(N)cc1 [Sulfaguanidine]	0.43
CN(C)CC/C=C1\c2ccccc2COc2ccccc21.Cl [Doxepin hydrochloride]	0.567
CCCc1c(OCCCCc2nnn[nH]2)ccc(C(C)=O)c1O	0.398 ± 0.011
Cc1c(N)c(=O)n(-c2ccccc2)n1C [Ampyrone]	0.49
CO[C@@H]1[C@H](N(C)C(=O)c2ccccc2)C[C@H]2O[C@]1(C)n1c3ccccc3c3c4c(c5c6ccccc6n2c5c31)C(=O)NC4	0.636
O=P(O)(O)C(O)c1ccc2ccccc2c1 (stereo not given)	0.425
CN(C)CC/C=C1\c2ccccc2CSc2ccccc21.Cl [Dosulepin hydrochloride]	0.637
CN(C)CCn1nnnc1SCC1=C(C(=O)O)N2C(=O)[C@@H](NC(=O)Cc3csc(N)n3)[C@H]2SC1.Cl [Cefotiam hydrochloride]	0.488
CCCCC/C=C\C[C@@H](O)/C=C/C=C/C=C/[C@@H](O)CCCC(=O)O [5(S),12(R)-DiHETE all trans]	0.354
Nc1cc(N2CCCCC2)nc(N)[n+]1OS(=O)(=O)[O-]	0.38
CCCC(=O)Nc1ccc(OCC(O)CNC(C)C)c(C(C)=O)c1.Cl (stereo not given) [Acebutolol hydrochloride]	0.518
CN(C(=O)CN(CCO)CC(=O)N(C)C(C)(C)Cc1ccccc1)C(C)(C)Cc1ccccc1 [Oxethazaine]	0.384
CCCCC[C@H](O)/C=C/[C@H]1[C@H](O)CC(=O)[C@@H]1CCCCCCC(=O)O [Prostaglandin E1]	0.349
CCCCC[C@H](O)/C=C/[C@H]1[C@H](O)CC(=O)[C@@H]1CCCCCCC(=O)O	0.346
O=c1[nH]c2cc(C(F)(F)F)ccc2n1-c1cc(C(F)(F)F)ccc1O	0.292
C[n+]1ccccc1/C=N/O.[Cl-] [Pralidoxime chloride]	0.428
Clc1ccc(COC(Cn2ccnc2)c2ccc(Cl)cc2Cl)c(Cl)c1 (stereo not given) [Miconazole]	0.337

SMILES	fraction of GFP-LC3-positive cells
CC1(C)S[C@@H]2[C@H](NC(=O)[C@H](N)c3ccccc3)C(=O)N2[C@H]1C(=O)OC1OC(=O)c2ccccc21.Cl (stereo not given in full) [Talampicillin hydrochloride]	0.422
CN/C(=N/CCSCc1nc[nH]c1C)NC#N [Cimetidine]	0.473
Cn1cnc([N+](=O)[O-])c1Sc1ncnc2[nH]cnc12 [Azathioprine]	0.388
CCCCC/C=C\C/C=C\C/C=C\C/C=C\CCCC(=O)O[C@@H](CO)COCCCCCCCCCCCCCCCC [1-Hexadecyl-2-arachidonoyl-glycerol]	0.517
CCCCC/C=C\C/C=C\C/C=C\C/C=C\CCCC(=O)O[C@@H](CO)COCCCCCCCCCCCCCCCC	0.311
CC(C)n1c(/C=C/[C@H](O)C[C@H](O)CC(=O)[O-])c(-c2ccc(F)cc2)c2ccccc21.[Na+] [Fluvastatin sodium salt]	0.123
CC(CNC1CCCCC1)OC(=O)c1ccccc1.Cl (stereo not given) [Hexylcaine hydrochloride]	0.411
O=C1NC(=O)C(c2ccccc2[N+](=O)[O-])=C1Nc1ccc(O)c(Cl)c1	0.364
CN[C@@H]1C(O[C@H]2O[C@H](CO)[C@@H](N)[C@H](O)[C@H]2O)O[C@H]2C[C@@H](N)[C@@H](O[C@H]3[C@H](O)[C@@H](O)[C@H](N)C[C@@H]3N)OC2[C@@H]1O (stereo not given in full) [Apramycin]	0.274
CCCCCCCCCC(=O)N[C@@H](CCCN=C(N)N)C(=O)N[C@H](C(=O)N[C@@H](CCCCN)C(=O)N[C@@H](CCCN=C(N)N)C(=O)CCl)C(C)C	0.536
CCCCC/C=C\C/C=C\CC1OC1C/C=C\CCCC(=O)O (stereo not given)	0.392
CCCCC/C=C\C/C=C\CC1OC1C/C=C\CCCC(=O)O (stereo not given) [8,9-Epoxyeicosatrienoic acid]	0.41
CCCCCC/C=C/CCCCCCCCC(=O)O [10(Z)-Heptadecenoic acid]	0.419
CCCC[C@@H](C=O)NC(=O)OC(C)(C)C	0.447
COc1c2occc2c(OC)c2c(=O)cc(C)oc12 [Khellin]	0.508
Cl.c1cnc(N2CCN(Cc3ccc4c(c3)OCO4)CC2)nc1 [Piribedil hydrochloride]	0.496
Clc1ccc(COC(Cn2ccnc2)c2ccc(Cl)cc2Cl)cc1.O=[N+]([O-])O (stereo not given) [Econazole nitrate]	0.353
COC(=O)C1=C(C)NC(C)=C([N+](=O)[O-])C1c1ccccc1C(F)(F)F (stereo not given)	0.449
CC(=O)N(CC(C)C(=O)O)c1c(I)cc(I)c(N)c1I (stereo not given) [Iocetamic acid]	0.312
COc1cc(S(C)=O)ccc1-c1nc2ncccc2[nH]1 (stereo not given) [Sulmazole]	0.364
CN(C)CCCN1c2ccccc2Sc2ccccc21.Cl [Promazine hydrochloride]	0.434
C#C[C@]1(O)CC[C@H]2[C@@H]3CCC4=C(CCC(=O)C4)[C@H]3CC[C@@]21C [Norethynodrel]	0.389
COc1ccc2cc([C@@H](C)C(=O)[O-])ccc2c1.[Na+] [(R) -Naproxen sodium salt]	0.478
Cl.NC(CO)C(=O)NNCc1ccc(O)c(O)c1O (stereo not given) [Benserazide hydrochloride]	0.411
CC(C)(C)c1cc(O)c(C(C)(C)C)cc1O [2,5-ditertbutylhydroquinone]	0.696

SMILES	fraction of GFP-LC3-positive cells
COc1cc2nc(N(C)CCCNC(=O)C3CCCO3)nc(N)c2cc1OC.Cl (stereo not given) [Alfuzosin hydrochloride]	0.474
CC(=O)N[C@@H](CC(C)C)C(=O)O [N-Acetyl-L-leucine]	0.38
COc1ccc2c(c1)c(CC(=O)OCC(=O)O)c(C)n2C(=O)c1ccc(Cl)cc1 [Acemetacin]	0.361
COc1ccc(C[C@H](N)C(=O)N[C@H]2[C@@H](O)[C@H](n3cnc4c(N(C)C)ncnc43)O[C@@H]2CO)cc1.Cl.Cl [Puromycin dihydrochloride]	0.937
COc1ccc(CC(N)C(=O)N[C@H]2[C@@H](O)[C@H](n3cnc4c(N(C)C)ncnc43)O[C@@H]2CO)cc1 (stereo not given in full) [puromycin]	0.782
CNc1ncnc2c1ncn2[C@@H]1O[C@H](CO)[C@@H](O)[C@H]1O [N6-methyladenosine]	0.417
CCN(CC)CCCC(C)Nc1ccnc2cc(Cl)ccc12.O=P(O)(O)O.O=P(O)(O)O (stereo not given) [Chloroquine diphosphate]	0.518
CCN(CC)CCCC(C)Nc1c2ccc(Cl)cc2nc2ccc(OC)cc12.Cl.Cl.O.O (stereo not given) [Quinacrine dihydrochloride dihydrate]	0.866
CCN(CC)Cc1cc(Nc2ccnc3cc(Cl)ccc23)ccc1O.Cl.Cl.O.O [Amodiaquin dihydrochloride dihydrate]	0.513
NC1CONC1=O (stereo in doubt) [(S)-(-)-Cycloserine]	0.414
CNC(C)CCC=C(C)C.CNC(C)CCC=C(C)C.O=C(O)C(O)C(O)C(O)C(O)C(=O)O (stereo not given) [Isometheptene mucate]	0.479
Cc1c(N(C)C)c(=O)n(-c2ccccc2)n1C [Amidopyrine]	0.504
COc1cc2c3cc1Oc1c(OC)c(OC)cc4c1[C@@H](Cc1ccc(OC(=O)c5ccc([N+](=O)[O-])cc5)c(c1)Oc1ccc(cc1)C[C@@H]3N(C)CC2)N(C)CC4 [E6 berbamine]	0.834
COc1ccc2cc1Oc1ccc(cc1)C[C@H]1c3cc(c(OC)cc3CCN1C)Oc1c(OC)c(OC)cc3c1[C@H](C2)N(C)CC3	0.746
COc1ccc2cc1Oc1ccc(cc1)C[C@H]1c3cc(c(OC)cc3CCN1C)Oc1c(OC)c(OC)cc3c1[C@H](C2)N(C)CC3 [Tetrandrine]	0.679
CNCCc1ccccn1.CS(=O)(=O)O.CS(=O)(=O)O [Betahistine mesylate]	0.488
c1ccc(CN(CCN(Cc2ccccn2)Cc2ccccn2)Cc2ccccn2)nc1	0.952
CN(C)CCN(Cc1ccc(Cl)cc1)c1ccccn1.Cl [Chloropyramine hydrochloride]	0.566
CCc1cccc2c3c([nH]c12)C(CC)(CC(=O)O)OCC3 (stereo not given) [Etodolac]	0.495
CCc1cc(Cl)c(OC)c(C(=O)NC[C@@H]2CCCN2CC)c1O.Cl [S(-)Eticlopride hydrochloride]	0.341
C[C@]1(Cn2ccnn2)[C@H](C(=O)O)N2C(=O)C[C@H]2S1(=O)=O [Tazobactam]	0.531
CCCCCCCCCCCCCCC[C@@H](O)[C@@H](N)CO	0.515
CCCCCCCCCCCCCCC[C@@H](O)[C@@H](N)CO [Dihydrosphingosine]	0.348
C[C@]12C=CC(=O)C=C1CC[C@@H]1[C@@H]2C(=O)C[C@@]2(C)[C@H]1CC[C@]2(O)C(=O)CO [Prednisone]	0.49
CCCC[C@@H](C)/C=C(C)/C=C(\C)C(=O)NC1=C[C@@](O)(/C=C/C=C/C=C/C(=O)NC2=C(O)CCC2=O)[C@@H]2O[C@@H]2C1=O [manumycin A]	0.917
